# The supplement of paper PMC6411743
# ± gives the standard deviation of the averaged measurements. Of roughly 5,400 targets only a part is listed; those with the largest changes were picked by preference.
# Molecular target: A0A0A0MT26|P13637|P13637-2|P13637-3 (UniProt P13637)
# Assay: NP40-soluble protein abundance relative to vehicle (solubility fold change) (ratio); higher = more soluble protein in presence of GTP
# Description: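 Solubility proteome profiling in Jurkat crude lysate. Lysate was treated with Mg-GTP (0.1-10 mM) for 10 min at room temperature and 3 min at 37 °C, then solubilised with 0.8% NP40 and benzonase, followed by ultracentrifugation. Proteins were quantified by TMT10 LC-MS/MS; the value is the NP40-soluble abundance relative to the NP40-processed vehicle, from 3 independent experiments.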
smiles,measurement,setting,value
Nc1nc2c(ncn2[C@@H]2O[C@H](COP(=O)(O)OP(=O)(O)OP(=O)(O)O)[C@@H](O)[C@H]2O)c(=O)[nH]1 [guanosine triphosphate],NP40-soluble protein abundance,concentration: 0.1mM,1.01 ± 0.05
same,NP40-soluble protein abundance,concentration: 0.5mM,1.01 ± 0.028
same,NP40-soluble protein abundance,concentration: 1mM,1.02 ± 0.028
same,NP40-soluble protein abundance,concentration: 2mM,0.982 ± 0.029
same,NP40-soluble protein abundance,concentration: 4mM,1.01 ± 0.042
same,NP40-soluble protein abundance,concentration: 6mM,1 ± 0.0083
same,NP40-soluble protein abundance,concentration: 8mM,1 ± 0.034
same,NP40-soluble protein abundance,concentration: 10mM,0.958 ± 0.047
